Sm TGR block – qHTS Assay for the Inhibitors of Schistosoma Mansoni Peroxiredoxins | purified TGR, DTNB reduction, TNB absorbance 405 nm | Schistosoma mansoni thioredoxin glutathione reductase (TGR), Q962Y6 | AID 485364, 2010 | Potency, µM (series often up to 114 µM), for inactives: top-dose activity change, negative = inhibition, usual class: inhibitors | actives 3% (n = 360,000); further: on the % scale 0 is the no-effect control and ±100 the full control effect; nearly all actives have a fitted effect of over 60% in size
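First, TGR (20 nM dispensed) and NADPH were mixed with compound. Second, a 15 min room-temperature incubation followed. Third, further NADPH and then DTNB were added to start the reaction. Finally, TNB absorbance was monitored kinetically.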
Pf growth 96h – Primary qHTS for delayed death inhibitors of the malarial parasite plastid, 96 hour incubation. actives 6.9% (n = 320,000). AID 504834, 2011. Potency, µM (top dose mostly 28.7 µM), for inactives: top-dose activity change, negative = inhibition, actives largely listed as inhibitors. P. falciparum luciferase reporter growth, 96 h; further: on the % scale 0 is the no-effect control and ±100 the full control effect
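Delayed-death screen, second-generation endpoint: infected erythrocytes, 2% hematocrit, 0.05% parasitemia final; 96 hours at 37 C, 5% CO2; luciferase detection reagent; luminescence decrease equals reduced growth.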
AmpC no deterg – qHTS Inhibitors of AmpC Beta-Lactamase (assay without detergent); P00811; AmpC nitrocefin hydrolysis, absorbance 480 nm, 0.0001% Triton; Potency, µM (series often up to 57.1 µM), for the others: top-dose activity change, negative = inhibition, most hits filed as inhibitors; actives 0.52% (n = 330,000);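 further: plate controls were no compound for no effect and no enzyme for full effect; nearly all actives have a fitted effect of over 20% in size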
Target sequence (P00811 whole entry, looked up): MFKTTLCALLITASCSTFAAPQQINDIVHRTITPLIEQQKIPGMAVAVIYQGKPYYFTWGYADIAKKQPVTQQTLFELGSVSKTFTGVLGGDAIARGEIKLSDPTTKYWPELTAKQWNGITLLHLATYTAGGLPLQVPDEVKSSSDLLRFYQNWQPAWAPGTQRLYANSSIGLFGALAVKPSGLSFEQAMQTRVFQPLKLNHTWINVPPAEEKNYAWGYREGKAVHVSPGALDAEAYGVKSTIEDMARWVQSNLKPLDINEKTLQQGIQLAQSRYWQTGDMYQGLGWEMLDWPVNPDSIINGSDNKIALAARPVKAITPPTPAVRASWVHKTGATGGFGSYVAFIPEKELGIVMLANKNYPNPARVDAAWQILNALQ
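20 mM phosphate pH 7.0 + 0.01% (detergent screen) or 0.0001% Triton X-100; 5.3 nM AmpC reagent; cpd preinc 15 min RT; nitrocefin (800 uM stock) to start; A480 q20 s × 4 min; Activity was normalised to no-enzyme and no-compound control wells.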
Pf growth 48h – Primary qHTS for delayed death inhibitors of the malarial parasite plastid, 48 hour incubation. P. falciparum luciferase growth in erythrocytes, 48 h. Potency, µM (highest dose often 28.7 µM), inactives show top-dose activity change, negative = inhibition, usual class: inhibitors. actives 5.9% (n = 310,000); further: on the % scale 0 is the no-effect control and ±100 the full control effect
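Firefly luciferase activity from engineered P. falciparum reports growth; inhibitors lower the luminescent signal. Cultures contained 2% hematocrit erythrocytes at 0.1% final parasitemia.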
SARS PLP yeast – qHTS of Yeast-based Assay for SARS-CoV PLP | S. cerevisiae expressing SARS-CoV PLpro, growth rescue | Potency, µM (top dose mostly 32.9 µM), for inactives: at the top dose activity, positive = growth rescue, actives largely listed as activators | actives 0.19% (n = 330,000) | AID 485353, 2010; calls by dose curve; further: 0% is about no effect; nearly all actives have a fitted effect of over 55% in size
AmpC inh detg – qHTS Inhibitors of AmpC Beta-Lactamase (assay with detergent); Potency, µM (titrated, usually from 114 µM), without a hit: at the highest dose activity change, negative = inhibition, actives largely listed as inhibitors; actives 0.041% (n = 370,000); P00811; AmpC hydrolysis of nitrocefin, absorbance 480 nm, 0.01% Triton;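 further: 0% = no-compound wells and -100% = no-enzyme wells; nearly all actives have a fitted effect of over 25% in size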
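20 mM phosphate pH 7.0 + 0.01% (detergent screen) or 0.0001% Triton X-100; 5.3 nM AmpC reagent; cpd preinc 15 min RT; nitrocefin (800 uM stock) to start; A480 q20 s × 4 min; Activity was normalised to no-enzyme and no-compound control wells.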
Active calls of the source: *; ? = inconclusive; . = no result given; [ ] = remark or other dose. Compounds with a hit are over-represented: about 12% of the library has one in this group of screens. Unless noted, the call rests on the fitted dose curve; in most records, active means well fitted curve in the direction sought with a large enough effect; inconclusive means small, poorly fitted or top-dose-only effect, or another doubt; inactive means no such curve, though single readings can be large; an effect the other way counts as inactive or inconclusive. Potency means the concentration at half of the fitted maximal effect.

SMILES | Sm TGR block | Pf growth 96h | AmpC no deterg | Pf growth 48h | SARS PLP yeast | AmpC inh detg
Cc1ccc(C(=O)N2CCN(C)CC2)cc1S(=O)(=O)N1CCCCCC1 | -19% | 2.3µM* | 5% | -28% | -3% | 3%
CCC(C)NC(=O)CCSc1ccc(C)cc1 (stereo not drawn) | -14% | 6% | -11% | 12% | 19% | -16%
COc1ccc(C=C2C(=O)N(C)C(=O)N(C)C2=O)cc1CSc1ccccn1 | ? | 0% | -30% | 2% | -3% | 4%
CCN(CC)CCCNc1cc(C)nc2cc(-c3cccs3)nn12 | 12% | -25% | -32% | ? | -1% | -3%
CN(CCc1nc2ccc(Cl)cc2[nH]1)Cc1nc(CC2CC2)no1 | ? | ? | 24% | -3% | -2% | 6%
CC(=O)c1cccc(Nc2ncnc3ccc(Br)cc23)c1 | 0% | -12% | ? | 5.9µM* | -3% | -5%
COc1ccc2c(C)cc(N3CCOCC3)nc2c1 | -28% | 94% | -5% | 55% | 1% | -5%
CCN1CCCC1CNC(=O)CCNC(=O)c1cc(OC)c(OC)c(OC)c1 (stereo not drawn) | 6% | 2.6µM* | -4% | -21% | 1% | 1%
COc1ccc(N=C2SC(CC(=O)Nc3ccccc3)C(=O)N2CC2CCCO2)cc1 (stereo not drawn) | -22% | ? | 79% | 12µM* | -7% | ?
CCOc1ccc(NC(=O)c2c(Nc3ccccc3C)sc(C(=O)c3ccc(Cl)cc3)c2N)cc1 | -21% | . | . | . | . | 13%
O=C(c1ccc2c(c1)OCO2)C1CCCN(C2CCN(CCc3ccccc3)CC2)C1 (stereo not drawn) | 0% | 3% | 47% | 2.6µM* | 1% | 1%
Cc1ccc(C(=O)Nc2cccc(NC(=O)c3cccs3)c2)c(C)c1 | 3% | 12µM* | ? | ? | -8% | 1%
CCOc1ccccc1C(=O)N1CCc2cc(OC)c(OC)cc2C1COc1ccc(OC)cc1 (stereo not drawn) | -1% | . | . | . | . | 7%
O=C(NCc1ccc(N2CCCC2=O)cc1)c1cnccn1 | 9% | ? | -6% | . | -1% | -1%
O=c1c(N2CCCCC2)csc2ccc(F)cc12 | -10% | . | . | . | . | -1%
CC(=O)Nc1ccc(S(=O)(=O)N2CCN(C(=O)N3CCOCC3)CC2)cc1 | 1% | ? | -9% | -1% | 1% | -2%
Nc1c(C(=O)NCCc2ccccc2)nnn1CC(=O)Nc1ccc(Cl)cc1 | 2% | . | . | . | . | 3%
O=C1N(Cc2cccc(Cl)c2)C[C@@H]2C[C@@H](c3ccccn3)N3CCC[C@@]123 | 10µM* | ? | 61% | ? | 1% | 7%
CC(C(=O)OCC(=O)c1ccc(Br)cc1)N1C(=O)C2C3C=CC(C3)C2C1=O (stereo not drawn) | 7% | -2% | 36% | 27% | 2% | -8%
COc1ccccc1NC1=C(Cl)C(=O)N(C2CCCCC2)C1=O | -11% | -20% | 14µM* | ? | -38% | 3%
COc1ccc(/C=C/c2c([N+](=O)[O-])c(=O)n(C)c(=O)n2C)cc1 | 7% | 13µM* | -13% | ? | 0% | 3%
CCn1nc(C)c(CN2CCc3c([nH]c4ccccc34)C2c2ccc(F)c(OC)c2)c1C (stereo not drawn) | -7% | ? | 97% | 2.6µM* | -2% | 11%
Cc1cc(C(=O)Nc2ccccc2[N+](=O)[O-])cs1 | -25% | 58% | 59% | -6% | 1% | 4%
CC(Oc1ccc(F)cc1)C(=O)Nc1cc(Cl)ccc1-n1cncn1 (stereo not drawn) | -7% | 2.6µM* | -4% | 2.3µM* | -13% | -22%
CCCC(=O)Nc1c(-c2ccccc2Cl)c(=O)c2ccccc2n1C | 13% | 9% | -7% | 8% | -4% | 1%
SMILES | Sm TGR block | Pf growth 96h | AmpC no deterg | Pf growth 48h | SARS PLP yeast | AmpC inh detg
CCOC(=O)CCC(NC(=O)c1ccc(NCN2C(=O)c3ccccc3C2=O)cc1)C(=O)OCC (stereo not drawn) | 0%[11.4 µM] | 4.1µM* | 15% | . | -18% | -13%
COc1ccc2[nH]c(=O)c(CN(Cc3nnnn3Cc3ccco3)C3CCCCC3)cc2c1 | 56µM* | 5.2µM* | -4% | ? | 22% | -7%
NS(=O)(=O)c1ccc(NS(=O)(=O)c2ccc(NC(=O)c3ccc(-c4ccccc4)cc3)cc2)cc1 | -23% | 19% | 11µM* | ? | 3% | -12%
CCOc1ccc(N(CC)S(=O)(=O)N2CCCC(C(=O)Nc3cc(Cl)ccc3C)C2)cc1 (stereo not drawn) | -2% | . | . | . | . | 2%
O=C(COc1ccc(C(=S)N2CCCC2)cc1)Nc1ccc(F)cc1 | 9% | 10µM* | -29% | -22% | -4% | ?
CN(C)C(CNC(=O)NC1CCCCC1)c1cccnc1 (stereo not drawn) | 40µM* | . | -4% | 9% | 4% | -13%
Cc1ccc(S(=O)(=O)NC(C)C(c2cccs2)N2CCN(C)CC2)cc1 (stereo not drawn) | -20% | 10µM* | -6% | -21% | 25% | ?
COC(=O)c1cccc(Nc2c(-c3ccc(OC)cc3)nc3nc[nH]n23)c1 | 0% | . | . | . | . | 1%
Cc1ccc(O)c(C(=O)c2cc(C(=O)NCc3ccccc3)c(=O)n(Cc3ccccc3)c2)c1 | -6% | ? | -38% | 3.7µM* | -7% | -6%
Cc1ccc(CCNC(=O)CCCn2nc(C)c3c(C)n(-c4ccc(C)cc4)nc3c2=O)cc1 | -19% | ? | 57% | 1% | -2% | ?
CC(C)(C)c1ccc(C(=O)N/C(=C\c2cccs2)C(=O)N2CCOCC2)cc1 | -8% | -2% | 47% | -1% | 0% | -2%
O=C(Cn1cnc2ccccc2c1=O)NCCC(=O)Nc1ccccc1C(F)(F)F | -5% | ? | -9% | 16% | 0% | -12%
CC(O)[C@H]1CN=C(N)N1CCCCC1CCCCC1 (stereo partly drawn) | 6% | 3.3µM* | 1% | 9.3µM* | 0% | -7%
Cc1cccnc1NC(=O)c1ccc(Br)o1 | -9% | 26% | 81% | ? | 0% | ?
CN(C)S(=O)(=O)c1ccc2c(c1)c(=O)c(C(=O)N1CCN(c3cccc(Cl)c3)CC1)cn2C | -2% | . | . | . | . | 0%
CCOCCc1nnc(NC(=O)C(=O)c2cc(C)n(-c3cccc(Cl)c3)c2C)s1 | 4% | . | . | . | . | -1%
Cc1nc(SCC(=O)Nc2ccccc2F)[nH]c(=O)c1Cc1ccccc1 | 3% | . | . | . | . | 16%
S=c1[nH]nc(-c2ccc(Cl)cc2)n1/N=C/C=C/c1ccco1 | 40µM* | 8% | 16µM* | -11% | -2% | -6%

Screening results (PubChem BioAssay)
